The source of these data is PubChem BioAssay (NCATS).

Each structure is given as a SMILES string. Records with an inconclusive call do not appear. Calls of active or inactive are those of the source. Unless noted, calls follow the shape of the full dose curve.

Test [1] in a line: qHTS assay for small molecule antagonists of peroxisome proliferator-activated receptor delta signaling (AID 588535; active = well fitted inhibition curve with a large enough effect in the signal ratio, with a control signal flat, not every such curve was filed as active; the % refers to the signal ratio;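 as to max response: cells co-treated with a PPAR-delta agonist as stimulator during compound exposure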). The note with it: HEK293T PPARd-UAS-bla, beta-lactamase FRET ratio, 18 h; 460 nm channel. The essentials:
(§1)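 HEK293T PPAR-delta-UAS-bla cells, 4000/well, 2% charcoal/dextran FBS; 5 h 37 C; cpd titration; 18 h 37 C; CCF4 2 h RT; FI 460/530 nm; Hill fit → IC50, efficacy.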

Test [2] deals with Peroxisome proliferator-activated receptor delta (Homo sapiens) (UniProt Q03181). Described as above. The essentials:
as §1

For test [3], the target named is Peroxisome proliferator-activated receptor gamma (Homo sapiens) (UniProt P37231). The test is described as follows: qHTS assay for small molecule agonists of peroxisome proliferator-activated receptor gamma signaling (AID 588536; active = well fitted curve in the direction sought with a large enough effect in the signal ratio, with a control signal flat, not every such curve was filed as active; the % refers to the signal ratio;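 also: 0% = DMSO basal wells and 100% = rosiglitazone at 2 µM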). The essentials:
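Test agents, titrated, stimulated HEK293 UAS-bla cells overnight (16 h, 37 C). Substrate CCF4 was then added for two hours at room temperature before fluorescence reading.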

The target of test [4] is Vitamin D3 receptor (Homo sapiens) (UniProt P11473). The test is described as follows: qHTS assay for small molecule antagonists of vitamin D receptor signaling (AID 588541).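 Also: receptor activated by calcitriol during compound treatment; series mostly up to about 77 µM; % is scaled to controls: 0 for no effect and ±100 for the full control effect.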 In outline: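 Antagonist-mode beta-lactamase reporter assay: HEK293T VDR-UAS-bla cells were exposed to titrated compound alongside 1-alpha,25-dihydroxyvitamin D3 at 3 nM final for 16 h. Values were normalized to the 50 nM agonist control and DMSO basal, with IC50 and efficacy from Hill equation fits.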
A general note: qHTS replaces the single test concentration by a dilution series.

Test [5] shares this target. As to the kind of experiment: qHTS assay for small molecule agonists of vitamin D receptor signaling (AID 588543).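 Also: 0% = DMSO basal and 100% = reference agonist control.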 In outline: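 Measured: β-lactamase reporter activity (CCF4, 405 nm excitation, 460/530 nm emission) in HEK293T VDR-UAS-bla cells after 16 h compound exposure at 37 °C. Normalization against 50 nM 1α,25-dihydroxyvitamin D3 and DMSO; Hill-fit EC50.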
Test [6] can be described thus: qHTS assay for small molecule agonists of retinoid X receptor alpha signaling (AID 588544).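 As to activation: 0% = DMSO basal wells and 100% = reference agonist.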 The note with it: HEK293T RXRa-UAS-bla, beta-lactamase reporter, 18 h; 530 nm emission.
In test [7] the target is Retinoic acid receptor RXR-alpha (Homo sapiens) (UniProt P19793). The test is described as above.
A short description of test [8]: qHTS assay for small molecule antagonists of retinoid X receptor alpha signaling (AID 588546; active = well fitted inhibition curve with a large enough effect in the signal ratio, with a control signal flat, not every such curve was filed as active; the % refers to the signal ratio;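 also: cells stimulated with 9-cis-retinoic acid as agonist; % is scaled to controls: 0 for no effect and ±100 for the full control effect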). Conditions: HEK293T RXRa-UAS-bla, beta-lactamase ratio, antagonist mode; measured here: W530 green channel, cytotoxicity proxy. In outline: (§2)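 Beta-lactamase reporter inhibition, read as CCF4 fluorescence ratio (ex 405, em 460/530 nm) after 2 h at RT. HEK293T UAS-bla cells, 2500/well, were stimulated with 9-cis-RA at 500 or 100 nM final alongside test compound for 18 h at 37 C.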

Test [9] concerns the target Retinoic acid receptor RXR-alpha (Homo sapiens) (UniProt P19793). The description is as above. The note with it: HEK293T RXRa-UAS-bla, beta-lactamase ratio, antagonist mode. The essentials:
as §2

Test [10] deals with Thyroid hormone receptor beta (Homo sapiens) (UniProt P10828). The test is described as follows: qHTS assay for small molecule antagonists of thyroid hormone receptor beta signaling (AID 588547; active = well fitted inhibition curve with a large enough effect in the signal ratio, with a control signal flat, not every such curve was filed as active; the % refers to the signal ratio;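 also: cells stimulated with 0.4 nM T3 agonist during compound exposure; series mostly up to about 77 µM; % is scaled to controls: 0 for no effect and ±100 for the full control effect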). The note with it: TR-UAS-bla HEK293, beta-lactamase ratio, antagonist mode, 18 h. In outline:
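Inhibition of T3-driven (0.4nM final) beta-lactamase reporter activity was measured over 0.59 nM to 92 uM compound after 18 h at 37 C. The cells were GripTite HEK293 TR-UAS-bla in charcoal/dextran-stripped serum, with CCF4 ratio read-out and IC50 from Hill fits.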

In test [11] the target is Voltage-gated inwardly rectifying potassium channel KCNH2 (Homo sapiens) (UniProt Q12809). The test is described as follows: qHTS Assay for Small Molecule Inhibitors of the Human hERG Channel Activity (AID 588834; active = well fitted curve in the direction sought with a large enough effect; an effect the other way counts as inactive or inconclusive;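 also: top concentration of the series differs between compounds; % is scaled to controls: 0 for no effect and ±100 for the full control effect; lower thallium flux fluorescence means stronger hERG block; nearly all actives have a fitted effect of over 50% in size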). The essentials: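 Blockade is seen as reduced FluxOR thallium-flux fluorescence in U2OS cells expressing hERG from a BacMam construct, in Opti-MEM with 2% FCS. Concentration-response data fitted to the Hill equation for AC50.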

Test [12] is described as follows: qHTS assay for small molecule agonists of the antioxidant response element (ARE) signaling pathway (AID 651741; active = well fitted activation curve with a large enough effect in the signal ratio; the % refers to the signal ratio; also: % of control where 0% means no effect). In outline: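 Quantitative HTS in HepG2 cells stably expressing an ARE-beta-lactamase reporter; 16 h compound exposure at 37 C, followed by 2 h room-temperature incubation with LiveBLAzer B/G FRET substrate and fluorescence measurement.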
Test [13] can be described thus: qHTS assay for small molecule activators of the p53 signaling pathway (AID 651743; active = well fitted activation curve with a large enough effect in the signal ratio, not every such curve was filed as active; the % refers to the signal ratio; also: series mostly up to about 92 µM; % of control where 0% means no effect). The note with it: HCT-116 p53RE-bla, beta-lactamase FRET ratio, 16 h; activation: stronger effect = higher value. The essentials:
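Read-out is fluorescence intensity from the LiveBLAzer B/G FRET substrate, added for 2 hours at room temperature after HCT-116 p53RE-bla cells had been incubated with compounds for 16 hours at 37 C.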

A short description of test [14]: qHTS assay for small molecule disruptors of the mitochondrial membrane potential - 1 hr assay (AID 651754). Also: % is scaled to controls: 0 for no effect and ±100 for the full control effect; nearly all actives have a fitted effect of over 35% in size. In outline:
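HepG2 cells, attached overnight, were exposed to compound for 1 hr at 37C, then stained 30 min with a potentiometric dye. Ratio of red aggregate (590nm) to green monomer (535nm) fluorescence reports membrane potential; collapse shifts signal toward green.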

Test [15] can be described thus: qHTS assay for small molecule disruptors of the mitochondrial membrane potential - 5 hr assay (AID 651755). Also: % is scaled to controls: 0 for no effect and ±100 for the full control effect; nearly all actives have a fitted effect of over 40% in size. In outline: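 HepG2, 2,000 cells/well, overnight attach; cpd or DMSO 5 hr, 37C/5% CO2; Mito-MPS 30 min 37C; fluor 490/535 + 540/590 nm.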
Test [16] addresses Peroxisome proliferator-activated receptor alpha (Homo sapiens) (UniProt Q07869). As to the kind of experiment: qHTS assay for small molecule agonists of the peroxisome proliferator-activated receptor alpha (PPARalpha) signaling pathway (AID 651778; active = well fitted curve in the direction sought with a large enough effect; an effect the other way counts as inactive or inconclusive; also: % of control where 0% means no effect). The note with it: PathHunter PPARalpha complementation, chemiluminescence, 6 h; max response: stronger effect = higher value. In outline: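 Chemiluminescence from complemented enzyme reported PPARalpha activation in cells after 6 hr of compound treatment at 37 C. The detection reagent was incubated for 60 min at room temperature, and compounds were scored as agonists.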

The nature of test [17]: qHTS assay for small molecule agonists of the antioxidant response element (ARE) signaling pathway measured by Nrf2-dependant transcriptional activity (AID 720636; active = well fitted curve in the direction sought with a large enough effect in the repeat runs; an effect the other way counts as inactive or inconclusive;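 also: HepG2 cells with an ARE-driven luciferase reporter; % of control where 0% means no effect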). In outline: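 Attachment 6 hr at 37 C, then compound versus DMSO vehicle for 16 hr in ARE-luc HepG2 cells (1% dialyzed FBS); luminescence recorded 30 min after ONE-Glo addition at room temperature.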
Test [18] can be described thus: qHTS assay for small molecule antagonists of the retinoid-related orphan receptor gamma (ROR-gamma) signaling pathway - cell viability counter screen (AID 720652; active = well fitted curve in the direction sought with a large enough effect in the repeat runs; an effect the other way counts as inactive or inconclusive;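 also: CHO reporter cells with doxycycline-induced ROR-gamma expression; series mostly up to about 92 µM; compound exposure lasted 16 hr before ATP read; % is scaled to controls: 0 for no effect and ±100 for the full control effect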). The essentials: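 CHO cells carrying TET-inducible ROR and RORE-luciferase reporter, plated 5 hr, then dosed with compound plus doxycycline. After 16 hr at 37 C, viability read as intracellular ATP by CellTiter-Glo luminescence.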

A short description of test [19]: qHTS assay for small molecule agonists of the antioxidant response element (ARE) signaling pathway measured by Nrf2-dependant transcriptional activity - cell viability counter screen (AID 720653; active = well fitted curve in the direction sought with a large enough effect in the repeat runs; an effect the other way counts as inactive or inconclusive; also: % is scaled to controls: 0 for no effect and ±100 for the full control effect). Conditions: ARE-bla HepG2 viability, CellTiter-Glo ATP luminescence, 16 h; max response: stronger effect = lower value. In outline:
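Cytotoxicity counter screen: intracellular ATP quantified by CellTiter-Glo luminescence in the same ARE-bla HepG2 plates, after 16 h compound exposure and a 2 h beta-lactamase substrate step.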

Test [20] in a line: qHTS assay for cell viability of the p53RE-bla HCT-116 cell line (AID 743292; active = well fitted curve in the direction sought with a large enough effect; an effect the other way counts as inactive or inconclusive; also: % is scaled to controls: 0 for no effect and ±100 for the full control effect; nearly all actives have a fitted effect of over 55% in size). In outline:
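Compound-exposed HCT-116 (p53RE-bla) cells, 4,000 per well, were kept 16 h at 37 C following a 5 h preincubation. Cell number was estimated from total ATP by CellTiter-Glo luminescence read after 30 min at room temperature.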

The nature of test [21]: NCATS anti-infectives library activity on HEK293 viability as a counter-qHTS vs the C. elegans viability qHTS (AID 1745854; active = well fitted curve in the direction sought with a large enough effect; an effect the other way counts as inactive or inconclusive). In outline: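 HEK293 cells (1,500/well) exposed 24 hr at 37C to 1:5 titrations, up to 41.7 uM final; counter-screen to a C. elegans viability qHTS. Viability by CellTiter-Glo luminescence after 10 min at room temperature; digitonin as control.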
Test [22] deals with Nuclear receptor subfamily 1 group I member 2 (Rattus norvegicus) (UniProt Q9R1A7). The test is described as follows: qHTS assay for small molecule activators of the rat pregnane X receptor (rPXR) signaling pathway (AID 651751; call rule not given here; also: 0% is about no effect). The note with it: rPXR reporter cells, luciferase (One-Glo), 24 h.
The nature of test [23]: qHTS assay for small molecule activators of the human pregnane X receptor (PXR) signaling pathway (AID 720659; call rule not given here; also: 0% is about no effect).

Sequence of Vitamin D3 receptor (Homo sapiens) (P11473 whole entry, looked up): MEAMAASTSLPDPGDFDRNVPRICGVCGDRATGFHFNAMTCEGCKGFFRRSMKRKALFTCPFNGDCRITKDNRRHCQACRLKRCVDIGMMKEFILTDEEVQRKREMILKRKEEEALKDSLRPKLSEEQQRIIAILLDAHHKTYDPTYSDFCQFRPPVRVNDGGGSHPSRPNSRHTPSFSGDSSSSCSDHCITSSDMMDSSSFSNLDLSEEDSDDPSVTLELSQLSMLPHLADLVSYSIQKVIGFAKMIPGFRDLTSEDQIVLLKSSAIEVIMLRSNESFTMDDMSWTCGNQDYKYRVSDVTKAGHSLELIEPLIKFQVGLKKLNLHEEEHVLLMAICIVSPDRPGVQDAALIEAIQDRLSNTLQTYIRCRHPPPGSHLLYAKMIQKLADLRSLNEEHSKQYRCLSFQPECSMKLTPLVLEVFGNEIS
Sequence of Retinoic acid receptor RXR-alpha (Homo sapiens) (P19793 whole entry, looked up): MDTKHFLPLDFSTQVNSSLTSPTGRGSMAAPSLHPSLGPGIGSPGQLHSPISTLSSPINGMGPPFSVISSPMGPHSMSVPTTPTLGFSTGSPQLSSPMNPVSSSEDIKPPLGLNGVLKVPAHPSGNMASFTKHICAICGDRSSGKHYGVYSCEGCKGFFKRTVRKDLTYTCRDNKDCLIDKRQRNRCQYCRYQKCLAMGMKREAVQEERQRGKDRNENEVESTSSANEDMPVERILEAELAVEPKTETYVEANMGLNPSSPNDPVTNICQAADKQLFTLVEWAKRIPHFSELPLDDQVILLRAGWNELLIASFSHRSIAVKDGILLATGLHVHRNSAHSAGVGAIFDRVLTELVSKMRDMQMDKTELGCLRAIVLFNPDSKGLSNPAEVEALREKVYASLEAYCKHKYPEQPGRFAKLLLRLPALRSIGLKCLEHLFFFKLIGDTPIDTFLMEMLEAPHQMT
Sequence of Voltage-gated inwardly rectifying potassium channel KCNH2 (Homo sapiens) (Q12809 whole entry, looked up): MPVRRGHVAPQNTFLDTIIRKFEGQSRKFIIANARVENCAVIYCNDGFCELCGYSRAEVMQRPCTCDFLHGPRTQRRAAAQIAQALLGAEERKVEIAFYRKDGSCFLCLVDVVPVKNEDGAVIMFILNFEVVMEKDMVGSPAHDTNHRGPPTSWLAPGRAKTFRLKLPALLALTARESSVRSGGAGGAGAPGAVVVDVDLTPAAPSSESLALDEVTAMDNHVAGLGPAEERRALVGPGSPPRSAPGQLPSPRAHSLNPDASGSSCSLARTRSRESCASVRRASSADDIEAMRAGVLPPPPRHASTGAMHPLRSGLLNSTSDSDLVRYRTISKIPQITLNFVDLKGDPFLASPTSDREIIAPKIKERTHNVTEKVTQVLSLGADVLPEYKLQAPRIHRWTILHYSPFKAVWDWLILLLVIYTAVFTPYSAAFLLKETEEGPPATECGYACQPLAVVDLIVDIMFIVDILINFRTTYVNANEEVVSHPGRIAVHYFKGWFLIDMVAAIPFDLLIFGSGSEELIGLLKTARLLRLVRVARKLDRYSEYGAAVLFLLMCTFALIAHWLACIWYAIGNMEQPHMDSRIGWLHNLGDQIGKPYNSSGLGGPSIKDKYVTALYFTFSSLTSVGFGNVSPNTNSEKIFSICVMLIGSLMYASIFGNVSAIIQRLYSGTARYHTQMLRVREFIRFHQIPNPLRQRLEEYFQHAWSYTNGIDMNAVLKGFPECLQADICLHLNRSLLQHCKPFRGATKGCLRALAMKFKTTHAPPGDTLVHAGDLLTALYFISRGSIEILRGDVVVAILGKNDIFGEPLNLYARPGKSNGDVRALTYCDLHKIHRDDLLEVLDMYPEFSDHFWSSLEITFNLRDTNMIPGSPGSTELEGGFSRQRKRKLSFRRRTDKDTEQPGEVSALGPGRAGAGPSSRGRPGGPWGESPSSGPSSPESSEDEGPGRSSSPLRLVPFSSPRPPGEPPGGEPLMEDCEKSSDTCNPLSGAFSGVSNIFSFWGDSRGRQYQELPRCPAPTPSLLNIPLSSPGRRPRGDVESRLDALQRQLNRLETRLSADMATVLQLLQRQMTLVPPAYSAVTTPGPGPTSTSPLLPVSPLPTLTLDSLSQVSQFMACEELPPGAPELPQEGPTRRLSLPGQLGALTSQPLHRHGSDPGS
Sequence of Peroxisome proliferator-activated receptor gamma (Homo sapiens) (P37231 whole entry, looked up): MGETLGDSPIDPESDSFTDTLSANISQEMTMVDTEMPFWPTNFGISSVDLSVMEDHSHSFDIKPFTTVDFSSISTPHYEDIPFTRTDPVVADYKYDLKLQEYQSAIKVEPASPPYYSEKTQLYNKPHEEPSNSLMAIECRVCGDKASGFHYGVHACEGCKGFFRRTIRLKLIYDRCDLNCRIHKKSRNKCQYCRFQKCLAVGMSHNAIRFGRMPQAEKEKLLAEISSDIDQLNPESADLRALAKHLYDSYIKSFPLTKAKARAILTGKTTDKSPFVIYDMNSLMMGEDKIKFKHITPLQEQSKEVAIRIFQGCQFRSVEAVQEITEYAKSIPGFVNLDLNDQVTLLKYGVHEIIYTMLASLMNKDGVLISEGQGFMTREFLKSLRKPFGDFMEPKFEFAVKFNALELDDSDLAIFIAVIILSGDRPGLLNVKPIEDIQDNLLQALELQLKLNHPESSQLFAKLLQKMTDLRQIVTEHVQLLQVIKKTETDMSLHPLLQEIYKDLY
Sequence of Peroxisome proliferator-activated receptor alpha (Homo sapiens) (Q07869 whole entry, looked up): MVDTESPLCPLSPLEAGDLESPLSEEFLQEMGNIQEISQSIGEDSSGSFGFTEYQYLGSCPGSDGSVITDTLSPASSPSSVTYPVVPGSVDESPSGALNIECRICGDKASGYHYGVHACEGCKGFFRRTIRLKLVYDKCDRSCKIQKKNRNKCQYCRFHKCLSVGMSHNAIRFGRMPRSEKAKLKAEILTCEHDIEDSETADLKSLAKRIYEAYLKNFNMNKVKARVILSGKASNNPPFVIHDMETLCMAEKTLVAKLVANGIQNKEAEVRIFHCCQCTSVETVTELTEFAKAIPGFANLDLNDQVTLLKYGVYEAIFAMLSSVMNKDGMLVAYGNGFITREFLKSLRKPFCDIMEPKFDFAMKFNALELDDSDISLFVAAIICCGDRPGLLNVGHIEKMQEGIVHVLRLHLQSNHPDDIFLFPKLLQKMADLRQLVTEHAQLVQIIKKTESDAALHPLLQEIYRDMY
Sequence of Peroxisome proliferator-activated receptor delta (Homo sapiens) (Q03181 whole entry, looked up): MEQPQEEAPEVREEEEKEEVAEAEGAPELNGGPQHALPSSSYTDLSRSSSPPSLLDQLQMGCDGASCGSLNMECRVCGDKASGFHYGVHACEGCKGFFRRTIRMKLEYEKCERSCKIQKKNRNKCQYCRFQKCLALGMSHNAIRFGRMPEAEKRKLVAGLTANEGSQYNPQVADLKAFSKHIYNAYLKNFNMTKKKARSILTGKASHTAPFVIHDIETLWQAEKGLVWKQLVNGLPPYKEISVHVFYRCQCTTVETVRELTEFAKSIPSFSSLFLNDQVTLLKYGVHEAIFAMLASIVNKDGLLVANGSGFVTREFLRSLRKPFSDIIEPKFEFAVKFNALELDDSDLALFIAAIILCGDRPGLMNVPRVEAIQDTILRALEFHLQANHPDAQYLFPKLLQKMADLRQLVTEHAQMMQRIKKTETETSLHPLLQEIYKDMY
Sequence of Nuclear receptor subfamily 1 group I member 2 (Rattus norvegicus) (Q9R1A7 whole entry, looked up): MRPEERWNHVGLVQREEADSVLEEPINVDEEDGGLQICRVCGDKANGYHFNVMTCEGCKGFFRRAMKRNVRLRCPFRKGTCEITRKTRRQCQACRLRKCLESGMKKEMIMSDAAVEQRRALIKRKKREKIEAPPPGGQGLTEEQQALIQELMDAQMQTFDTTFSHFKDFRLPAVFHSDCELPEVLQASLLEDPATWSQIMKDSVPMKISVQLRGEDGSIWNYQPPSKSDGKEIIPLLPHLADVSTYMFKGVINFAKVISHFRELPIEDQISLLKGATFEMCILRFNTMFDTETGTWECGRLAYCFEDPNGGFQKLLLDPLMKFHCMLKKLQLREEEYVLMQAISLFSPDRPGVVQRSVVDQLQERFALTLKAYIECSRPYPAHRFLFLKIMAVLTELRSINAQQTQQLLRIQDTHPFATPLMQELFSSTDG
Sequence of Thyroid hormone receptor beta (Homo sapiens) (P10828 whole entry, looked up): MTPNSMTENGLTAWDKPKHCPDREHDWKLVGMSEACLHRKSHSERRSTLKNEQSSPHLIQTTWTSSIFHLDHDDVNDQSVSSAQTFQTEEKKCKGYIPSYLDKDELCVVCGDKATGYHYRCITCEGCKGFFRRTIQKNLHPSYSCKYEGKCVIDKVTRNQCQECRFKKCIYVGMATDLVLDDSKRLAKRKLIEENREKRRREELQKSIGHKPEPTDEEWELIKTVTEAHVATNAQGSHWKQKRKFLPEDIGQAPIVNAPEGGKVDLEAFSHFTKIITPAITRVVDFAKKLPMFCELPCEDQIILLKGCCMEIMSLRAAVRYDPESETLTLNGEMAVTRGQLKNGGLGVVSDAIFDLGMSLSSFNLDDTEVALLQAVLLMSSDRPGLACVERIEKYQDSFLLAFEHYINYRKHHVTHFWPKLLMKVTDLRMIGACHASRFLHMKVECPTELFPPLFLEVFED

On to `O=C(/C=C/c1ccc(O)c(O)c1)O[C@@H](C(=O)O)[C@@H](OC(=O)/C=C/c1ccc(O)c(O)c1)C(=O)O`, for which the max response is 24.1% in test [1]; -0.499% in test [6]; -0.233% in [8]; 13% (inactive) in test [9]; -4.13% (inactive) in [16]; 27.4% (inactive) in test [19]. In addition, the max response in [22] was -5.44% (inactive). The Potency result in test [2], in test [11], in [12], in test [14], in test [15] and in test [17] was “inactive” each time. Also, the Potency result in test [18], in [20] and in test [21] was “inactive” each time. For the same molecule, the result in test [3], in [4], in test [5], in test [7] and in test [23] was inactive. In addition, the activity change % (negative = inhibition) in [10] was -11.2% (inactive). Besides, the activation in test [13] is 0.853% (inactive).
